# PubChem BioAssay (NCI)
# This is part of a sample that, as a whole, favours compounds with a hit. Of some 83,000 tested, about 20% had one in any assay.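 Percent growth is the endpoint: 0 to 100 indicates growth inhibition (40 means 60% inhibition), 0 means no net growth, and negative values indicate cell death.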 Values without a mark were called inactive. Activity calls are given as the source filed them. Rule for the calls: active = growth percent below 10; inactive = the rest.
# Tests used:
# Assay in all cases: NCI-60 one-dose screen, 48 h (100 = growth as untreated, 0 = no growth, -100 = all killed)
# Conditions in all cases: 10 µM unless noted
# [1] = tested on: NCI-H23 lung
# [2] = tested on: NCI-H226 lung
# [3] = tested on: NCI-H322M lung
# [4] = tested on: HOP-62 NSCLC
# [5] = tested on: NCI-H460 lung
# [6] = tested on: HOP-92 NSCLC
# [7] = tested on: NCI-H522 lung
# [8] = tested on: A549/ATCC NSCLC
# [9] = tested on: 786-0 renal
# [10] = tested on: COLO 205 colon
# [11] = tested on: DU-145 prostate
# [12] = tested on: K-562 leukemia
# [13] = tested on: MALME-3M melanoma
# [14] = tested on: MDA-MB-231 breast
# [15] = tested on: RXF 393 renal
# [16] = tested on: SF-268 CNS
# [17] = tested on: SF-295 CNS
# [18] = tested on: SF-539 CNS
# [19] = tested on: UACC-257 melanoma
# [20] = tested on: M14 melanoma
Structure (SMILES),growth [1],growth [2] [%],growth [3],growth [4],growth [5],growth [6],growth [7],growth [8],growth [9],growth [10],growth [11],growth [12],growth [13],growth [14],growth [15],growth [16],growth [17],growth [18],growth [19],growth [20]
CN(CCNc1ccc(C(=N)N)cc1)c1ccc(C(=N)N)cc1,81.3%,52.7,71%,112%,47.9%,62.7%,87.6%,41.9%,102%,135%,66.6%,74.4%,84.7%,91.8%,109%,99.4%,54.3%,101%,55.1%,96.1%
O=C1c2ccccc2C(=O)c2cc(Cn3c[n+](Cc4ccc5ccccc5c4)c4ccccc43)ccc21,56.5%,63.9,75.4%,76.2%,63.4%,15.6%,34.1%,91%,61.2%,24.4%,83.1%,17.6%,48%,26.2%,62.6%,49.3%,82.2%,70.6%,42.9%,38.7%
CC(CN)[C@@H]1CC[C@]2(CO)CC[C@]3(C)[C@H](CC[C@@H]4[C@@]5(C)CCC(NCCO)C(C)(C)[C@@H]5CC[C@]43C)[C@@H]12 (stereo not given in full),89.6%,95.8,86.8%,86.6%,4.46% (active),61.6%,59.3%,59.2%,59.2%,67.5%,63.5%,-49.4% (active),-35.5% (active),13.6%,58.6%,60.6%,70.9%,65.8%,84.9%,-2.37% (active)
Cn1cc(-c2nc(-c3c[nH]c4ccncc34)cs2)c2cc(F)ccc21,-55.9% (active),57.9,-75% (active),-85.6% (active),-70.5% (active),-89.5% (active),-66.1% (active),-79.6% (active),-92.5% (active),-74.1% (active),-98.1% (active),-53.6% (active),-88.9% (active),-90.7% (active),-94.7% (active),-80.1% (active),-85.9% (active),-97.1% (active),-73.1% (active),-87.3% (active)
Nc1nc(Nc2ccc([N+](=O)[O-])cc2O)nc(C(Cl)(Cl)Cl)n1,80.1%,90.2,96.9%,80%,90.2%,49.4%,10.9%,82.4%,97.1%,107%,97.3%,28.7%,84.9%,86.9%,76.1%,64.4%,93.2%,58%,85.7%,74.6%
COc1ccc(CNc2ccc3nc(CCC4CCCCC4)[nH]c3c2)cc1,77.5%,73.8,91.2%,75.8%,88.6%,38.3%,67.1%,80.2%,62.7%,-23.9% (active),83.4%,19.6%,59.4%,79.7%,74.2%,71.4%,91%,76.4%,75.3%,75.7%
Cc1cc2nc(C(Cl)Cl)nc(-c3ccccc3)n2n1,33.6%,90.7,10.9%,31.9%,-50% (active),72.9%,72.4%,4.73% (active),92.4%,1.99% (active),-6.97% (active),66.4%,113%,62.7%,9.08% (active),77.8%,55.7%,76.7%,93%,73.3%
CCOC(=O)c1cc(C(=O)c2cc(OC)cc(OC)c2)n2ncccc12,45.8%,57.5,72.5%,30.7%,14.7%,47.1%,25.4%,35.3%,34.2%,-13.2% (active),37.4%,17.8%,47.1%,54.5%,35.9%,44.3%,28.2%,20%,37.6%,-15.7% (active)
CCOC(=O)C#Cc1c(CC(=O)OCC)nnn1[C@H]1O[C@@H](CO)[C@@H]2OC(C)(C)O[C@@H]21,95.3%,93.8,93.9%,101%,104%,75.1%,-57.6% (active),75.9%,83.9%,-40.3% (active),94.5%,10.3%,26.6%,105%,3.65% (active),105%,97.4%,75.3%,62.8%,58.3%
O=C(Nc1ncc(Cc2ccccc2Cl)s1)c1ccc2c(c1)OCCO2,40.8%,30.1,48.9%,28.3%,5.42% (active),56.3%,1.6% (active),20.8%,41.2%,-3.85% (active),9.81% (active),8.27% (active),56.6%,23.5%,9.52% (active),41.2%,11.7%,-8.75% (active),53.1%,10.3%
Cc1ccc(Nc2cc(N)nc(N)n2)cc1,91.4%,110,98.5%,101%,101%,90%,94.3%,97.3%,99.6%,105%,107%,87.9%,102%,108%,114%,93.4%,103%,112%,110%,104%
CC(=O)Oc1ccccc1C(=O)N(Cc1ccc2c(Cl)cc(Cl)c(O)c2n1)c1ccccc1,50.3%,66.4,54.9%,36.6%,29.7%,61.6%,72.2%,29.2%,59.1%,93.7%,50.1%,22.5%,69.3%,68.8%,60.7%,39.8%,33.2%,59%,78.6%,51%
CCCCN(CCC#N)C(N)=O,115%,103,107%,105%,108%,97.2%,105%,109%,92%,120%,97.2%,115%,98.4%,104%,109%,99.7%,111%,100%,101%,112%
COc1cc(-c2c(-c3ccccc3)c[nH]c2C(=O)NCCCO)c(OC)c2c1OCO2,96.3%,95,95.9%,98.2%,110%,97%,93.9%,103%,102%,114%,111%,86.5%,108%,88.8%,93.5%,99.4%,101%,104%,106%,105%
O=c1ccc2nc(-c3ccccc3)nn(-c3ccccn3)c-2c1,90.8%,91.9,102%,95.9%,106%,55.8%,-59.7% (active),103%,63.5%,-68.8% (active),105%,-24.3% (active),50.1%,91.1%,26.8%,96.6%,103%,99.5%,72.3%,105%
C=C(C)[C@@H]1CCC[C@]2(C(=O)OC)CC[C@]3(C)[C@@H](CC[C@@H]4[C@@]5(C)CCCNC(C)(C)[C@@H]5CC[C@]43C)[C@@H]12,96%,84.4,79.6%,85.5%,94.4%,70.7%,91.8%,91.9%,90.1%,76.1%,105%,55.4%,79.6%,85.5%,90.9%,93.4%,104%,98.7%,98.9%,97%
